ChEMBL document CHEMBL3433997, “St. Jude Leishmania screening dataset” (2016)

What follows are molecules tested against Solute carrier family 2, facilitated glucose transporter member 1 (Homo sapiens) (UniProt P11166) (assay: ST_JUDE_LEISH: Cytotoxicity at 2uM final concentration against transgenic Leishmania Mexicana promastigotes LmGLUT1 that are glucose transport deficient and complemented with the human glucose transporter GLUT1. Activity is measured by DNA content using SYBR green in vitro).
Chain of Solute carrier family 2, facilitated glucose transporter member 1 (Homo sapiens) (P11166 whole entry): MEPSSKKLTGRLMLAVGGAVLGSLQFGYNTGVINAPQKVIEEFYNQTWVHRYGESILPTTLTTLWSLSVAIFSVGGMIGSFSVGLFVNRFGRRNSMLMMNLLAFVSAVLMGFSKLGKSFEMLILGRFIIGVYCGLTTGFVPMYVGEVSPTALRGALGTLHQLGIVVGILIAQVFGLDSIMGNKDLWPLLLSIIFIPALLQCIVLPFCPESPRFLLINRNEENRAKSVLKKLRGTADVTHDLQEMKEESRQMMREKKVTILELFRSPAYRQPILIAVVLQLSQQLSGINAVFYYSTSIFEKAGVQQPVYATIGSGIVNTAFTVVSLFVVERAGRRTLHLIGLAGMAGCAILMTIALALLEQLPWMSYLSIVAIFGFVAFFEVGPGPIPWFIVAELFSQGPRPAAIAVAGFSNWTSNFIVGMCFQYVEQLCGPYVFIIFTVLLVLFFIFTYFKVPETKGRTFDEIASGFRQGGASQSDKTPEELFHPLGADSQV
Type: functional

First: O=C(c1ccccc1)N(Cc1ccccc1-c1ccc(CNCCc2ccccc2)cc1)C1CCN(Cc2ccccc2)CC1
Second: O=C(Cn1c(CCc2cccc(F)c2F)nc(=O)c2ccccc21)N(CCCN1CCCCC1)Cc1ccc(-c2ccc(C(F)(F)F)cc2)cc1
The inhibition of the first is higher: 12.2% for the first, 2.28% for the second.

Compared with COc1ccc(-c2ccc(NC(=O)c3cccc(C#N)c3)cc2)cc1CN1CCCC(C(N)=O)C1 (configuration not stated), CN1CCC(C(=O)Nc2cccc(-c3ccc(-c4nc5cc(F)ccc5[nH]4)cc3)c2)CC1 is higher in inhibition: 3.09% for the first, 8.64% for the second.

Going from Cc1nc2ccc([N+](=O)[O-])cc2c(=O)n1OCc1ccccc1 to CN(C)c1cc2c(Nc3ccc4nc(Cc5ccccc5)[nH]c4c3)ncnc2cn1, the inhibition rises from 2.26% to 4.02%.

Compared with COc1cc2nc(N3CCC(CCCC4CCNCC4)CC3)nc(NCc3ccccn3)c2cc1OC, COc1cc(C=CC(=O)N2CCC3(CC2)CC(=O)c2ccccc2O3)cc(OC)c1OC is lower in inhibition: 73.5% for the first, 1.6% for the second.

Compared with Fc1ccc2[nH]c(-c3cccc(-c4ccc(CN5CCC(CCN6CCCCC6)CC5)cc4)c3)nc2c1, COCCN1CCC(N(Cc2ccc(-c3ccc(C(F)(F)F)cc3)cc2)C(=O)Cn2c(CCc3cccc(F)c3F)cc(=O)c3c2CCC3)CC1 is lower in inhibition: -0.64% for the first, -2.35% for the second.

First: CCN(CC)c1ccc(C=CC(=O)NCCN2CCC(N(C)C3CCCCC3C)CC2)cc1 (configuration not stated)
Second: O=C(/C=C/c1ccc(Cl)cc1)NCCCCCN1CCCC(C(=O)Nc2ccc(Cl)cc2)C1 (configuration not stated)
The inhibition of the first is lower: -2.14% for the first, 3.89% for the second.

First: O=C(Nc1ccc(Br)cc1)N1CCC(n2c(-c3ccccc3)nc3cccnc32)CC1
Second: CN1CCC(NCc2cccc(-c3cccc(S(=O)(=O)NCc4ccccc4)c3)c2)CC1
The inhibition of the first is lower: 2.24% for the first, 4.86% for the second.

First: C(=N\Nc1nccc2sc(-c3cccnc3)cc12)/c1cccnc1
Second: COc1ccc2nc(C)cc(N/N=C/c3ccc([N+](=O)[O-])o3)c2c1
The inhibition of the first is lower: 2.11% for the first, 3.7% for the second.

First: CC(C)Oc1cc(-c2ccc(S(C)(=O)=O)cc2)nc(N(Cc2cccc(F)c2F)Cc2cccc(F)c2F)n1
Second: CCOC(=O)C1=C(C)NC2=C(C(=O)CCC2)C1c1cn(Cc2ccc(Cl)cc2Cl)nc1-c1ccccc1 (configuration not stated)
The inhibition of the first is lower: -1.85% for the first, 2.11% for the second.

Going from CN(C)c1ccc(CN2CCCC(CNC(=O)c3ccc(-c4cccc(C(F)(F)F)c4)s3)C2)cc1 (configuration not stated) to Cc1ccc(CNC(=O)[C@H](Cc2ccccc2)Nc2cc(C)nc(NCC3CCCCC3)n2)cc1, the inhibition rises from 1.33% to 3.25%.

Compared with CCn1c2ccccc2c2cc(C=NN=c3cc(C)[nH]c4ccccc34)ccc21, CCN(CC)CCCC(C)N=c1cc(C=Cc2ccccc2Cl)[nH]c2cc(Cl)ccc12 (configuration not stated) is lower in inhibition: 4.76% for the first, 3.06% for the second.

Going from CCCCCc1cc(O)c2c(c1)OC(C)(C)C=C2C1=CCN(Cc2ccsc2)CC1 to O=C(Nc1cc(Cl)cc(Cl)c1)c1cc(Cl)c(=O)n(Cc2cccc(Cl)c2)c1, the inhibition rises from 2.33% to 3.25%.

First: O=C(CC(=O)C(F)(F)F)c1ccc2c(c1)OCO2
Second: Cc1ccc2ccncc2c1N
The inhibition of the first is lower: 1.45% for the first, 7.9% for the second.

Work on CCOc1cc(Cc2cnc(N)nc2N)cc(OCC)c1OCC yielded an inhibition of 4.33%.
